Test in all cases: PBM binding z-score (relative to random genomic background probes); higher = stronger binding; sequences stand for … in GC…GCGATTGACAGCGTAGAATGAAGG
Assay [1] concerns PPARg:RXRa DBDmut IVT, anti-RXR (DBD mutation: RXRa K156A/R161A, NR concentration 270 nM, RXRa partner concentration 90 nM). The essentials:
(§1)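 Probes were double-stranded and carried 34-nt variable regions with direct-repeat seeds, single-nucleotide variants, half-site ablations and random human genomic background sequences, printed on custom Agilent 4×180K protein-binding microarrays. Arrays were incubated 1 h with ligand-free nuclear receptor dimers in PBS pH 7.4, 2% milk, 0.02% Triton X-100, 1 mM DTT, 0.2 mg/mL BSA and 0.4 mg/ml salmon testes DNA. Antibodies against each partner (one per run) detected binding, and scanned fluorescence was regression-normalized. Binding z-scores use the random background probes as reference.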

Assay [2] has as its system PPARg:RXRa IVT, anti-PPARg (NR concentration 270 nM, RXRa partner concentration 90 nM). The essentials: as §1
In assay [3] the test system is PPARg DBDmut:RXRa IVT, anti-PPARg (DBD mutation: PPARg1 K132A/R137A, NR concentration 270 nM, RXRa partner concentration 90 nM). In short, it runs like this:
as §1

In assay [4] the test system is PPARg DBDmut IVT, anti-PPARg (DBD mutation: PPARg1 K132A/R137A, NR concentration 270 nM). In short, it runs like this: as §1
Assay [5] deals with PPARg homodimer (NR concentration 180 nM). In short, it runs like this: as §1
Assay [6] concerns PXR:RXRa (NR concentration 270 nM, RXRa partner concentration 90 nM). In short, it runs like this:
as §1

Assay [7] concerns PXR homodimer (NR concentration 270 nM). In short, it runs like this:
as §1

For assay [8], the system named is RARa:RXR (NR concentration 270 nM, RXRa partner concentration 90 nM). The essentials: as §1
Assay [9] has as its system RARa homodimer (NR concentration 270 nM). The essentials: as §1
Assay [10] concerns RARb:RXRa (NR concentration 270 nM, RXRa partner concentration 90 nM). In short, it runs like this:
as §1

The subject of assay [11] is RARb homodimer (NR concentration 270 nM). In short, it runs like this:
as §1

In assay [12] the test system is RARg:RXRa (NR concentration 270 nM, RXRa partner concentration 90 nM). The essentials: as §1
The subject of assay [13] is RARg homodimer (NR concentration 270 nM). The essentials: as §1
Assay [14] deals with RXRa DBDmut IVT, anti-RXR (DBD mutation: RXRa K156A/R161A, NR concentration 90 nM). The essentials:
as §1

Assay [15] deals with RXRa homodimer (NR concentration 180 nM). The essentials:
as §1

The subject of assay [16] is THRa:RXRa (NR concentration 90 nM, RXRa partner concentration 90 nM). In short, it runs like this: as §1
Assay [17] relates to THRa homodimer (NR concentration 90 nM). In short, it runs like this: as §1
Assay [18] concerns VDR:RXRa (NR concentration 270 nM, RXRa partner concentration 90 nM). The essentials:
as §1

The test system of assay [19] is VDR homodimer (NR concentration 270 nM). In short, it runs like this: as §1

Experimental findings from the supplement of paper PMC6555819 are described below.

Take CGAACTAGGTCATTGACAGGACAGTGAGTAGTAA: the PBM binding z-score in [1] came to 8.17; in assay [2] it was 8.32; in [3], 0.587; in [4], 2.61; in assay [5], 1.63; in assay [6], 1.38. The PBM binding z-score in assay [7] amounted to 0.241; in [8], 2.09; in assay [9] it was 0.277; in assay [10], 3.6; in assay [11], 2.57; in [12], 4.39. The PBM binding z-score is 4.12 in assay [13]; 2.41 in assay [14]; 2.42 in assay [15]; 2.81 in assay [16]; 0.505 in assay [17]; 2.18 in [18]. This sequence also showed a PBM binding z-score in [19] of 0.794.
As to CAAACTAGGTCACAGAGGTGAAAGTCCGTGCGTA, the PBM binding z-score in assay [1] is 8.61; in assay [2], 8.94; in [3] it was 5.86; in [4], 4.85; in assay [5], 2.36; in assay [6], 3.51. In addition, the PBM binding z-score in [7] is 0.909; in [8] it was 4.08; in assay [9], 0.879; in assay [10] it was 4.42; in assay [11], 3.98; in assay [12], 5.15. For the same sequence, the PBM binding z-score turned out to be 5.24 in assay [13]; 1.76 in [14]; 4.44 in [15]; 3.9 in [16]; 2.28 in assay [17]; 5.99 in assay [18]. Also, the PBM binding z-score in assay [19] was 2.6.
For TCTATTTGTTGAAGGGCAACCGACGAGTCCGTTT, the PBM binding z-score was found to be 2.54 in [1]; 1.08 in assay [2]; 1.34 in assay [3]; 1.56 in assay [4]; 1.38 in assay [5]; 1 in assay [6]. Further, the PBM binding z-score in assay [7] turned out to be 1.16; in assay [8], 0.596; in assay [9], 2.02; in assay [10], 1.68; in [11] it was 1.57; in assay [12], 0.705. For the same sequence, the PBM binding z-score in assay [13] turned out to be 1.07; in assay [14] it was 1.55; in [15], 0.578; in assay [16], 0.482; in assay [17] it was 0.62; in assay [18], 1.19. In addition, the PBM binding z-score in assay [19] is 1.92.
Take TCAGATAGGTAAACAGGTGAAAGTCCGTAAGTTA: the PBM binding z-score is 2.93 in assay [1]; 2.15 in assay [2]; 0.778 in assay [3]; 0.465 in [4]; 0.969 in [5]; 0.684 in assay [6]. Besides, the PBM binding z-score in [7] was 0.401; in [8], 1.05; in assay [9], 1.15; in assay [10] it was 0.891; in assay [11], 0.841; in assay [12], 0.678. In addition, the PBM binding z-score was determined as 0.219 in assay [13]; 1.48 in [14]; 1.01 in assay [15]; 0.664 in assay [16]; 0.307 in [17]; 0.923 in assay [18]. Further, in assay [19], the PBM binding z-score is 0.407.
Regarding ACTATTAGTTGAGACGAGGGAAACCGATAGGTTG, the PBM binding z-score is 0.0625 in [1]; -0.339 in assay [2]; 0.706 in assay [3]; 0.394 in [4]; 0.465 in assay [5]; -0.464 in assay [6]. In addition, the PBM binding z-score in [7] is -0.0777; in assay [8], 0.0368; in [9] it was 0.655; in [10] it was -0.193; in [11] it was -0.559; in [12], 0.157. For the same sequence, the PBM binding z-score in assay [13] was 0.307; in assay [14], 0.505; in assay [15] it was 0.0988; in assay [16], 0.35; in assay [17], -0.716; in [18], -0.364. The sequence further came in with a PBM binding z-score in [19] of 0.415.
Turning to GCTATTGGTTGAAAGGGCAACCGAATGATTCTCG, the PBM binding z-score in assay [1] was 0.217; in assay [2], 0.624; in assay [3], 0.114; in assay [4] it was -0.668; in assay [5], 0.512; in assay [6] it was 0.73. Moreover, the PBM binding z-score in assay [7] was 0.0657; in assay [8], 1.48; in assay [9], 0.176; in [10], 1.87; in assay [11], 1.94; in assay [12] it was 1.33. In addition, the PBM binding z-score is 1.27 in assay [13]; 0.0979 in assay [14]; 1.32 in [15]; 0.466 in assay [16]; -0.293 in assay [17]; 0.563 in [18]. The PBM binding z-score in assay [19] was found to be 0.0908.
For TCTCGGAGGACACGAAGGTCAGATCTTTCCAGAG, the PBM binding z-score in assay [1] was 1.59; in [2], 0.717; in assay [3], -0.994; in [4], -1.02; in [5], 2.07; in assay [6] it was 2.44. In addition, the PBM binding z-score came out at 2.3 in assay [7]; 2.16 in assay [8]; 0.52 in assay [9]; 3.35 in assay [10]; 3.7 in assay [11]; 3.45 in assay [12]. Further, the PBM binding z-score in assay [13] is 4.36; in assay [14] it was 1.15; in [15], 2.48; in [16], 2.94; in [17], 0.979; in [18], 2.61. Besides, the PBM binding z-score in assay [19] came out at 2.36.
